Results as given in PMC4336329 (PLoS ONE, 2015).
Screen size: about 310,000 compounds; about 14,000 (4.5%) showed an effect of 50% or more. Effects have a minus sign here. This excerpt belongs to a sample that is enriched for strong results.

target: human ether-à-go-go-related gene (hERG) potassium channel (human, UniProt Q12809); assay: primary screen, population patch clamp on CHO cells stably expressing hERG; higher = less effect of the substance
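Note: peak tail current of the secondary pulse compared with the same well before compound.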

human ether-à-go-go-related gene (hERG) potassium channel, sequence (Q12809 whole entry, looked up): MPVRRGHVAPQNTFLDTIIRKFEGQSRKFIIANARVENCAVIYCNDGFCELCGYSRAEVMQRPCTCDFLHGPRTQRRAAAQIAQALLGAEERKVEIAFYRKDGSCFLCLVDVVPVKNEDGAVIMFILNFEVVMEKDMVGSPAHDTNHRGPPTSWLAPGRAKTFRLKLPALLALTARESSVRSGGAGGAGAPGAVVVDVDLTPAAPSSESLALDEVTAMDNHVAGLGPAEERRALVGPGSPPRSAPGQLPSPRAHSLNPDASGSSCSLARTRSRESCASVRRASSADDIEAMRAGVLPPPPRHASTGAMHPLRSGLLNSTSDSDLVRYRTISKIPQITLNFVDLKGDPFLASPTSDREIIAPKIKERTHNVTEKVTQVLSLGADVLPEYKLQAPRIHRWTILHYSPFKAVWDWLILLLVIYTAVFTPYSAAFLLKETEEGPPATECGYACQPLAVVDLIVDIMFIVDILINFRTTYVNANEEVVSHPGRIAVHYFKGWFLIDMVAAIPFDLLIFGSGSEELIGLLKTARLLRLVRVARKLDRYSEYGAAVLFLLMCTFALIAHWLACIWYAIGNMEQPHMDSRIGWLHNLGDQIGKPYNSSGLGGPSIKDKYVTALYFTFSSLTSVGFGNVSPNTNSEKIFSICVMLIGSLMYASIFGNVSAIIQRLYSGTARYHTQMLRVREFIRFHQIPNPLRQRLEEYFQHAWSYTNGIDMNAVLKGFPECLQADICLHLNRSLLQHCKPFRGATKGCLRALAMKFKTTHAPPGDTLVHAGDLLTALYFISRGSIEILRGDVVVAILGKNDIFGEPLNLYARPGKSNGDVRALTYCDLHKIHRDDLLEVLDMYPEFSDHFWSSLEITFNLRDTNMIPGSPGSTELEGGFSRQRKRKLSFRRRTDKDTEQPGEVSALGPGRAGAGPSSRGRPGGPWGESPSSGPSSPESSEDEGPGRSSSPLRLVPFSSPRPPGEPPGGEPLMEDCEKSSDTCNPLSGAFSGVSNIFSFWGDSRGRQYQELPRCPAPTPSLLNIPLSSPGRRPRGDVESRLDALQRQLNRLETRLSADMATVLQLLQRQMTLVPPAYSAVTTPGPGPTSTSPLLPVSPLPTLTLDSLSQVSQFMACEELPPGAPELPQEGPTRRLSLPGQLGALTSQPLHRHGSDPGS

Structure (SMILES) | hERG current change (%, negative = inhibition) at 10uM [%]
Cc1ccc(S(=O)(=O)CCC(=O)OCC(=O)N2c3ccccc3CC2C)cc1 (stereo not drawn) | 13
COc1ccccc1NS(=O)(=O)c1cc(C(=O)NCC(c2ccc(F)cc2)N2CCOCC2)ccc1C (stereo not drawn) | -19.1
COC(=O)c1c(NC(=O)C(C)C)sc2c1CCN(Cc1ccccc1)C2.Cl | -38.4
Cc1ccc(S(=O)(=O)NCCC(c2ccccc2)c2ccco2)cc1 (stereo not drawn) | 0.23
Cc1cccc(N(C(=O)c2csnn2)C(C(=O)NCc2ccccc2)c2ccc(C)o2)c1 (stereo not drawn) | -54.6
COc1cnc(SC)nc1Nc1ccc(C#N)cc1 | -66.8
CCCc1nn2c(=O)cc(CSCC(=O)Nc3ccccc3OC)nc2s1 | 14.8
O=C(Nc1cccc(F)c1)c1cccnc1 | 3.96
COc1ccc(/C=N/n2cnc3c([nH]c4ccccc43)c2=O)cc1COc1ccccn1 | -8.67
CCC1CCC(N2CCN(c3ccc(F)cc3)CC2)CC1 (stereo not drawn) | -52.1
CCOC(=O)C1(Cc2cccc(OC)c2)CCCN(Cc2nccn2CC)C1 (stereo not drawn) | -30.8
O=C(Nc1cccc(S(=O)(=O)N2CCCC2)c1)c1ccccc1OC(F)F | -13.7
Cc1nn2c(NCCOCCO)c3c(nc2c1-c1ccccc1)CCCC3 | -74.2
O=C(C1=C(O)C(=O)N(CCCn2ccnc2)C1c1ccc(F)cc1)c1ccco1 (stereo not drawn) | 15.8
Cc1cc(S(=O)(=O)Nc2ccc(C(=O)NCC(c3ccco3)N3CCCCC3)cc2)ccc1F (stereo not drawn) | -41.2
COc1ccc(-c2sc(NC(=O)c3ccc(C)cc3)nc2-c2ccc([N+](=O)[O-])cc2)cc1 | 9.66
CCC(CC)C(=O)c1c[nH]c(C(=O)NCc2cccnc2)c1 | 18.6
Cc1ccc(S(=O)(=O)N(Cc2ccc(Cl)cc2)c2ccccc2C(=O)O)cc1 | 12.3
Cc1ccc(CSc2nn3c(=O)c(C)nnc3s2)cc1 | -13.9
COc1ccc(OC)c(-c2nc(CN3CCCCC3c3cccnc3)c(C)o2)c1 (stereo not drawn) | -1.11
O=C(c1cccc(Cl)c1)N1CCN(Cc2ccccc2)CC1 | -8.35
CCOC(=O)C1=C2SCCN2C(=O)C(C#N)C1(C)C (stereo not drawn) | 7.34

Structure (SMILES) | hERG current change (%, negative = inhibition) at 10uM [%]
CCOC(=O)c1c(-c2ccccc2)nc2ccc(Cl)cn12 | 30
COc1ccc(-c2nc(CN3CCC(C(=O)NC4CC4)CC3)c(C)o2)cc1OC | -12.8
CC(=O)Nc1ccc(C(=O)OCC(=O)Nc2ccc([N+](=O)[O-])cc2C(F)(F)F)cc1 | 7.22
CCCOc1ccc(C(=O)C(CN2CCOCC2)c2ccccc2)cc1 (stereo not drawn) | -8.97
COc1ccc2oc(-c3ccccc3)c(C(=O)N3CCOCC3)c2c1 | -8.44
CCCNC(=O)C1CCN(S(=O)(=O)c2cccs2)CC1 | 28.1
CC(=O)c1cc(F)c(N2CCN(C(=O)COc3ccc(F)cc3)CC2)cc1C | -76.3
CCN(CC(=O)Nc1ccccc1-c1ccccc1)Cc1nc2ccccc2c(=O)[nH]1 | -23.4
CC1CCN(C(C)C(=O)Nc2cc(S(=O)(=O)N3CCCCC3)ccc2Cl)CC1 (stereo not drawn) | -18.3
COCCCNc1nc2c(c(=O)[nH]c(=O)n2C)n1CC(O)COc1cccc(C)c1 (stereo not drawn) | -2.66
OC1(c2ccc(Cl)cc2)CCN(Cc2c[nH]c3ccccc23)CC1 | -63.7
CN(C)CCCNC(=S)Nc1ccc(Br)cc1 | -11.6
Cc1cccc(C)c1NC(=S)N(CCN(C)C)C(C)c1cccnc1 (stereo not drawn) | -9.34
CCOC(=O)c1cc(-c2ccc(OC(F)F)cc2)nc2nc(SC)[nH]c(=O)c12 | -42.7
CC(=O)Nc1ccc(S(=O)(=O)NCC2CCC(C(=O)N3CC(C)CC(C)C3)CC2)cc1 (stereo not drawn) | 5.39
CCCCc1n(CC(=O)c2ccc(Cl)cc2)c2ccccc2[n+]1C.[Br-] | 8.02
CN(C)CCCNc1oc(/C=C/c2ccccc2)nc1C#N | -32.5
Cc1ccccc1Cn1c(-c2ccc(=O)[nH]c2)nc2ccccc21 | -11.4
CC(=O)Oc1ccc2ccccc2c1C(NC(=O)Cc1ccccc1)c1ccccc1Cl (stereo not drawn) | 7.9
Cc1cc(Cl)c(OCCCCN2CCOCC2)c(Br)c1 | -30.2
O=C(c1cccc(C(F)(F)F)c1)N1CCC(O)(CS(=O)(=O)Cc2ccc(Cl)cc2)CC1 | 17.5
O=C(CN(c1ccccc1)S(=O)(=O)c1ccc(Cl)cc1)Nc1ccccc1C(=O)N1CCCC1 | -54.2

Structure (SMILES) | hERG current change (%, negative = inhibition) at 10uM [%]
NS(=O)(=O)c1ccc(CCNc2nc(CN3CCOCC3)nc3sc4c(c23)CCC4)cc1 | -31.2
O=C(CN1CCN(C(=O)c2cncn2-c2ccccc2)CC1)Nc1ccccc1Cl | -77.3
O=C(Nc1cccnc1Cl)c1cc(-c2ccccc2O)on1 | -5.16
CCOc1ccc(OCCC(=O)OCC(=O)NC2CCCCC2)cc1 | 11.4
O=C(CN(C(=O)c1csnn1)c1cccc(Cl)c1)NC1CCCC1 | -2.38
C/C(O)=C(\C#N)P(=O)(c1ccccc1)c1ccccc1 | 11.6
CCCC[C@@H]1C[C@H]1[C@@H](NC(=O)c1ccco1)c1ccc(Cl)cc1 | -50.2
CCCCOc1ccc(C(=O)OC2CC(C)N(C)CC2C)cc1 (stereo not drawn) | -25.4
COc1ccc(NC(=O)C2CCN(C(=O)c3cccs3)CC2)cc1 | -12.4
COc1ccc(CCC(=O)NNC(=O)Nc2ccccc2Cl)cc1 | 4.25
O=C(c1ccc(-n2cccc2)cc1)N1CCN(Cc2ccccc2)CC1 | -81.1
COc1cc(C(CCN2CCCC2)c2c(OC)cc(OC)c3c(-c4ccccc4)cc(=O)oc23)cc(OC)c1OC (stereo not drawn) | -70.8
Cc1occc1C(=O)NNC(=O)CN1C(=O)NC(C)(c2ccccc2)C1=O (stereo not drawn) | 19.1
CC(=O)N1CCCc2cc(S(=O)(=O)N3CCCC(C(=O)N4CCN(c5ccccc5)CC4)C3)ccc21 (stereo not drawn) | -21.3
CCC(CC)C(=O)c1c[nH]c(C(=O)N2CCN(c3ccccc3F)CC2)c1 | 25.2
O=C(c1ccc(F)cc1)C1CCN(C(=O)c2ccncc2)CC1 | -22.4
C=CCSc1nnc(CNC(=O)c2ccccc2C)n1C(C)C | 5.68
CN1CCN(C(=O)C2CCCN(S(=O)(=O)c3ccc(F)cc3)C2)CC1 (stereo not drawn) | 19.9
CC(C)(C)C(=O)NC(=S)Nc1cc(C(=O)O)ccc1Cl | 4.5
COCCNC(=O)[C@H](CSCc1ccccc1)N1Cc2ccccc2C1=O | -42.6
COc1ccccc1C(=O)N1CCN(Cc2c[nH]c3ccccc23)CC1.O=C(O)C(=O)O | -19.7
CC(=O)N1CC(C)Sc2ccc(S(=O)(=O)NCc3ccc(F)cc3)cc21 (stereo not drawn) | -49.6

Structure (SMILES) | hERG current change (%, negative = inhibition) at 10uM [%]
c1ccc2c(Nc3ccc4c(c3)OCCO4)c3c(nc2c1)CCCC3 | -92.4
COc1cccc(-c2nn(-c3ccc(C)cc3)cc2C(=O)N(C)CC(=O)Nc2cccc(F)c2)c1 | 0.34
CCN(CC)CC(=O)Nc1c2c(nc3ccccc13)N(C)CC2.O=C(O)C(=O)O | 16.5
CCn1cc(C(=O)O)c(=O)c2cc(F)c(N/N=C/c3ccccc3[N+](=O)[O-])cc21 | -51.2
CC(C)c1ccc(O)c(NC(=O)c2cccnc2)c1 | 6.07
CCOC(=O)c1cc(C)sc1NC(=O)CN1CCN(C(=O)C2CCCO2)CC1 (stereo not drawn) | -31
CCCCNc1nc2c(c(=O)[nH]c(=O)n2C)n1CCOc1ccccc1 | 3.6
Cc1c(C(=O)NC2CCCc3ccccc32)oc2ccc(S(=O)(=O)N3CCOCC3)cc12 (stereo not drawn) | -2.45
Cc1ccc(C)c(C(=O)CC2(O)C(=O)N(C)c3ccccc32)c1 (stereo not drawn) | 8.85
Cc1ccc(-c2nnn(CC(=O)N(Cc3ccc(F)cc3)C(C(=O)NC3CCCC3)c3ccncc3)n2)o1 (stereo not drawn) | -12.4
O=C(Nc1ccc(NC(=O)C2CCCCC2)cn1)c1ccco1 | 4.68
OCC1CCCN(C2CCN(Cc3nc(Cc4cccc(C(F)(F)F)c4)no3)CC2)C1 (stereo not drawn) | -74.1
CCc1cccc2c(C(=O)C(NCCCOC)c3ccccc3)c[nH]c12 (stereo not drawn) | 2.05
COc1ccccc1C(=O)NC(=O)CSc1nc2nc(C)cc(C)n2n1 | 0.704
COc1cc(C(=S)N2CCOCC2)ccc1OC(=O)c1ccc([N+](=O)[O-])cc1[N+](=O)[O-] | 17.1
COc1ccc([C@@H]2C[C@H]3CN(c4ccccc4)C(=O)[C@]34CCCN24)c(OC)c1OC | -78.3
CC(=O)Nc1ccc(S(=O)(=O)N2CCN(C(=O)Cc3ccccc3)CC2)cc1 | -1.44
CCOc1ccc(NC(=O)CN(C)C(=O)CC(NC(=O)c2ccccc2)c2ccccc2)cc1OCC (stereo not drawn) | -51.9
COC(=O)c1nn(-c2ccc(-c3ccccc3)cc2)cc1O | -3.85
COc1cc(/C=C(\C#N)C(=O)NCC2CCCO2)ccc1OCCC(C)C (stereo not drawn) | 4.67
COc1ccc(/C=C2\SC(=S)N(CCC(=O)Nc3ccccn3)C2=O)cc1OC | 26.2
